PubChem BioAssay (NCATS)
Records with an inconclusive call do not appear. A call without a number means that no potency is given here. Active and inactive are the calls of the source. Calls follow the shape of the dose curve; as a rule, active = well fitted inhibition curve with a large enough effect; inconclusive = small, poorly fitted or top-dose-only effect; inactive = flat fitted curve, though single readings scatter.

Test: P-glycoprotein substrates identified in KB-8-5-11 adenocarcinoma cell line, qHTS therapeutic library screen (AID 1346987); also: nearly all actives have a fitted effect of over 65% in size
Conditions: KB-8-5-11 (P-gp overexpressing) viability, CellTiter-Glo, 72 h; series mostly up to 44.5 µM
Outline: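 In this qHTS, P-gp-rich KB-8-5-11 cells received library compounds across a concentration range. Viability was quantified by luminescence after 72 h at 37 degree C.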
With `C=C1CC2C3(C)C(OC(C)=O)CC(=O)OC(C)(C)C3C(O)C(OC(C)=O)C2(C)C2C(=O)OC(C)C(=O)C12C` (stereo unspecified) the Potency was “inactive”. For `O=C(O[C@H]1[C@@H]2C=CO[C@@H](O[C@@H]3O[C@H](CO)[C@@H](O)[C@H](O)[C@H]3O)[C@@H]2[C@@]2(CO)O[C@@H]12)c1ccc(O)cc1`, the Potency was “inactive”. For `CCCOc1ccn2c(C(C)=O)cc(-c3ccccc3S(C)(=O)=O)c2c1`, the Potency was “inactive”. With `CC(=O)N(O)CCCCCN1C(=O)CCC1=O` the Potency was “inactive”. With `C/C1=C\C[C@H](O[C@@H]2O[C@H](CO)[C@@H](O)[C@H](O)[C@H]2O)/C(C)=C/[C@H]2OC(=O)[C@H](C)[C@@H]2CC1` the Potency was “inactive”. In the case of `C=C1CCC2C(C)(CO[C@@H]3O[C@H](CO)[C@@H](O)[C@H](O)[C@H]3O)C(O)CCC2(C)C1C(=O)CC1=CCOC1=O` (stereo partly specified), the Potency was “inactive”. For `O=C(OCC12OC1C=CC(OC(=O)c1ccccc1)C2O)c1ccccc1` (stereo unspecified), the Potency was “inactive”. For `C=C1CCC2C(C)(C(=O)O)CC(O)CC2(C)C1CC/C(C)=C/C(=O)O` (stereo unspecified), the Potency was “inactive”. With `CC1(C)CC[C@]2(C(=O)O[C@@H]3O[C@H](CO)[C@@H](O)[C@H](O)[C@H]3O)CC[C@]3(C)C(=CCC4[C@@]5(C)C[C@@H](O)[C@H](O)C(CO)(CO)C5CC[C@]43C)C2[C@@H]1O` (stereo partly specified) the Potency was “inactive”. For `C(#Cc1cccc(CN2CCOCC2)c1)CCN1CCCCC1`, the Potency was “inactive”. With `C/C=C/C=C/C=C/C(=O)O[C@@H]1[C@@H](OC)C2=C(C(=O)N(C(C)C(=O)O)C2)[C@@]2(C)CCCC(C)(C)[C@H]12` (stereo partly specified) the Potency was “inactive”.
